# FBPA coupling cs = counter-screen for Giardia aldolase inhibitors: coupling enzyme system. coupling enzyme system counterscreen, AmpLite Red fluorescence. activity change, negative = inhibition, % at 58.2 µM, hits read low. actives 0.67% (n = 290,000). AID 2472; in the data active = activity change below about -30%
#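 Counterscreen of the coupled detection system alone, without aldolase: glyceraldehyde-3-phosphate coupling enzymes plus AmpLite Red readout. Compounds at 57.5 uM final, 10 min RT preincubation, 20 min RT reaction, fluorescence 525/598 nm.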
# Tau ThT inhib = blocks human tau fibril formation measured by thioflavin T; recombinant tau K18 P301L, heparin-induced fibrillization, ThT fluorescence; Potency, µM (titrated, usually from 57.4 µM), most hits filed as inhibitors; actives 2.1% (n = 270,000); AID 1460; note: nearly all actives have a fitted effect of over 55% in size
# Target sequence (P10636 561-689 P618L limits assumed): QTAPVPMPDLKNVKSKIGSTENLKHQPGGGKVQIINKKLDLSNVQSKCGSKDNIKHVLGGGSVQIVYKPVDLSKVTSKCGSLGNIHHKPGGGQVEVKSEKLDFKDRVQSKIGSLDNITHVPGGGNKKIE
#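 Tau K18 P301L fragment (15 uM unlabeled plus 0.24 uM Alexa 594-labeled) in 100 mM sodium acetate pH 7 with compound, fibrillization induced by 20 uM heparin for 6 hr at 37 C. Thioflavin T (30 uM) added, fluorescence read after 1 hr (ex 450, em 510 nm).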
# Tau fibril FP = tau fibrillization inhibition (FP); K18 P301L tau heparin fibrillization, Alexa594 FP, 6 h; Potency, µM (doses to about 57.7 µM), most hits filed as inhibitors; P10636; actives 0.39% (n = 280,000); note: nearly all actives have a fitted effect of over 55% in size
#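 K18 P301L tau (15 uM unlabeled/0.24 uM Alexa 594-labeled, final) + compound + heparin 20 uM final; 100 mM NaOAc pH 7; 6 hr 37 C; ThT 30 uM final added, 1 hr RT; FP ex 555/em 632 nm.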
# Tau fluor counter = counter-screen for tau fibril formation inhibitors; tau K18 P301L Alexa594 fluorescence, heparin fibrillization; Potency, µM (doses to about 57.7 µM); actives 0.93% (n = 280,000); note: nearly all actives have a fitted effect of over 55% in size
#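 Human tau K18 P301L (15 uM unlabeled, 0.24 uM Alexa 594-labeled) in 100 mM sodium acetate pH 7 with 20 uM heparin, 6 hr at 37 C. ThT 30 uM added, 1 hr ambient; Alexa 594 FP and total fluorescence read at 555/632 nm.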
# Sfp PPTase inh = Sfp phosphopantetheinyl transferase inhibition | Q9F4F7 | Biochemical Sfp PPTase activity, qHTS | Potency, µM, hits mostly inhibitors | actives 3.5% (n = 310,000) | AID 1490;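 note: the enzyme is Sfp with the accession as filed and its product quenches rhodamine fluorescence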
#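 Sfp 15 nM + cpd, 15 min RT; start w/ rhodamine-CoA 5 uM, BHQ-2-YbbR 12.5 uM (final); 50 mM Hepes pH 7.6, 10 mM MgCl2, 0.01% NP-40, 0.01% BSA; read 525/598 nm at 0 and 30 min.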
# G9a inh = inhibitors of human histone lysine methyltransferase G9a | Q96KQ7 | G9a H3K9 monomethylation, AlphaScreen, 2 h | Potency, µM (top dose mostly 102 µM), most hits filed as inhibitors | actives 8.8% (n = 350,000); note: nearly all actives have a fitted effect of over 75% in size
# Target sequence (Q96KQ7 913-1193 limits assumed): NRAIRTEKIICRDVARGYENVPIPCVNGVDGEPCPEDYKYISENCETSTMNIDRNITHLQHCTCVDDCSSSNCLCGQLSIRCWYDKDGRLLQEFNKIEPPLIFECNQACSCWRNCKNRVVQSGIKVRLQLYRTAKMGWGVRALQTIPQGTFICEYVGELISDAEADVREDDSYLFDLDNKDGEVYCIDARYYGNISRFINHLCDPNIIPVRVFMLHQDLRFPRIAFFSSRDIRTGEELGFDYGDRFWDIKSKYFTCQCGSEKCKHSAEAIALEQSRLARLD
#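 Methyltransferase reactions run at room temperature for 2 h (20 nM enzyme, 500 nM biotin-H3K9 peptide, 20 uM SAM) after a 15 min compound preincubation; product detected by AlphaScreen beads and anti-H3K9me1 antibody.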
# Hits are given with their value; - = inactive; ? = inconclusive; . = no result shown; ! = a repeat was not active; [ ] = dose if it differs, or a comment. Sampled rows, rich in hits. Any-hit rate of the full collection: about 11%. Unless noted, calls come from the whole dose curve; as a rule, active = well fitted curve in the direction sought with a large enough effect; inconclusive = small, poorly fitted or top-dose-only effect, or another doubt; inactive = no such curve, though single readings can be large; an effect the other way counts as inactive or inconclusive.
SMILES,FBPA coupling cs,Tau ThT inhib,Tau fibril FP,Tau fluor counter,Sfp PPTase inh,G9a inh
N#C/C(=C\c1ccc(O)c(O)c1)C(=O)N1CCCC1,-,-,-,-,63µM,13µM
Cc1cc(=O)n(CCCO)c(O)c1C#N,-38.3,?,-,-,-,44.7µM
CCOC(=O)c1ccc(NC(=O)CSc2nc(-c3ccc(OC)cc3)cc(C(F)(F)F)c2C#N)cc1,.,?,?,-,.,-
Cc1ccc(NC(=S)N2CCC(NC(=O)c3cccc(F)c3)CC2)cc1,-,.,.,.,-,-
Cc1nn(-c2ccccc2)c2c1C1(C(=O)N3c4c(cccc41)C(C)CC3(C)C)C(C#N)=C(N)O2 (stereo not given),-58.5,?,?,?,-,10µM
CS(=O)(=O)N1N=C(c2cccs2)CC1c1ccco1 (stereo not given),-,?,-,-,10µM,-[12.7 µM]
CCOC(=O)c1c(NC(=O)c2cc(-c3ccccc3OC)on2)sc(C)c1C,.,?,?,-,.,2.82µM
O=C(C[n+]1ccccc1)Nc1c(Cl)cc(Cl)cc1Cl,-,17.8µM,-,-,20µM,.
COC(=O)c1ccc(C(=O)Nc2ccc(N)cc2N)cc1,-34.0,12.6µM,-,-,-,44.7µM
O=[N+]([O-])c1ccc(Sc2ccccn2)nc1,-,-,-,-,-,45µM
CCOc1ccc(CC(=O)NNC(=O)/C=C/C(=O)O)cc1,-,?,-,-,?,32µM
O=S(=O)(CCN1CCN(c2ccccc2O)CC1)c1cc(Cl)ccc1Cl,.,.,.,.,.,44.7µM
COc1ccccc1CC(=O)Nc1ccc(S(=O)(=O)N2CCCCC2)cc1,-,.,.,.,-,?
CCOc1ccccc1NC(=O)Cn1c(=O)n(C(C)C)c(=O)c2oc3ccccc3c21,.,-,-,-,.,-
O=C(NC1CCCCC1)c1nn2c(C(F)(F)F)cc(-c3ccco3)nc2c1Br,-,-,-,-,50µM,?
COc1ccc(NC(=S)N2CCN(Cc3ccco3)CC2)c(OC)c1,-,-,-,-,-,-
O=C(COC(=O)c1nc(Cl)c(Cl)c(Cl)c1Cl)c1ccc[nH]1,.,.,.,.,.,14.1µM
CNC(=O)c1cc2c(n(-c3ccc(C)cc3)c1=O)CC(C)(C)CC2=O,.,-,-,-,.,-
Nc1c(C(=O)Nn2cnnc2)cc([N+](=O)[O-])cc1[N+](=O)[O-],-,-,-,-,-,50µM
N#Cc1ccc(NC(=O)Nc2ccc(Cl)cc2)cc1,-,?,?,?,-,-
CCN(CC(=O)Nc1ccc(Br)cc1)CC(=O)Nc1cc(C)on1,.,.,.,.,.,79µM
C=CCn1c(NC(=O)c2ccco2)c(S(=O)(=O)c2ccccc2)c2nc3ccccc3nc21,-,-,-,-,?,?
CC1=C(C#N)c2nc(N)c(C#N)c(C)c2/C1=C\c1ccc(C)cc1,.,18µM,?,?,35µM,-[0.501 µM]
C=CCN(c1ccccc1OC)S(=O)(=O)c1cccc(C(=O)Nc2nnc(C3CC3)s2)c1,.,.,.,.,.,-
O=c1c(-c2c(O)cc(O)c3c(=O)cc(-c4ccc(O)cc4)oc23)c(-c2ccc(O)cc2)oc2cc(O)cc(O)c12,-,15.8µM,?,?,?,?
SMILES,FBPA coupling cs,Tau ThT inhib,Tau fibril FP,Tau fluor counter,Sfp PPTase inh,G9a inh
CN1C(=O)/C(=C\c2cc(N=Nc3ccccc3)ccc2O)SC1=S,-,3.5µM,?,4.5µM[quencher],-,8.9µM
O=C(O)C1Cc2c([nH]c3ccccc23)C(c2coc3ccccc3c2=O)N1 (stereo not given),-,-,-,-,-,.
O=C(CSc1ccsc1[N+](=O)[O-])N1CCCCCC1,-,?,-,-,-,45µM
CC(=O)N1C(=O)C2(C(C#N)=C(N)Oc3cc(C)oc(=O)c32)c2ccccc21 (stereo not given),-,-,-,-,-,-[12.7 µM]
O=C1C(NS(=O)(=O)c2cccs2)=C(N2CCN(c3cccc(C(F)(F)F)c3)CC2)C(=O)c2ccccc21,-,4.5µM,-,7.1µM[quencher],-,?
COc1ccc2[nH]c3c(N4CCN(Cc5ccc6c(c5)OCO6)CC4)ncnc3c2c1,-,?,?,20µM[quencher],-,50µM
O=C(CSc1nc2c([nH]c3ccccc32)c(=O)n1-c1ccc(F)cc1)NC1CCCCC1,.,-,-,-,.,-
COc1ccc2cc1Oc1ccc(cc1)C[C@H]1c3c(cc4c(c3Oc3cc5c(cc3OC)CCN(C)[C@@H]5C2)OCO4)CCN1C,-,?,-,-,-,11.2µM!
COc1ncnc2c1sc1nc(-c3ccccc3)c3c(c12)CCCC3,-,-,-,-,?,-
CC1=CS(=O)(=O)CC1Sc1ncn[nH]1 (stereo not given),-,-,-,-,-,?
COc1ccccc1CNC(=O)c1cc2cccc3c2n1CCS3,.,-,-,-,.,-
COc1ccc(CN(Cc2cccnc2)S(=O)(=O)c2ccc(-n3cnnn3)c(C)c2)cc1OC,-,-,-,-,-,16µM
O=[N+]([O-])c1cccnc1Sc1ccc(Cl)cc1,-,.,.,.,-,44.7µM
CC1CC(C)CN(C(=O)c2ccc(-c3ccc([N+](=O)[O-])cc3)o2)C1 (stereo not given),.,.,.,.,.,11µM
Cc1ccccc1CN1C(=O)C2(c3ccccc31)N(c1ccccc1)C(=O)CS2(=O)=O (stereo not given),.,-,-,-,.,?
O=C(Nc1ccc2c(c1)OCCO2)c1cc2sccc2n1Cc1ccc(F)cc1,-,-,-,?,-,-
Cc1c(N=Nc2ccc(O)cc2)c(=O)n(-c2ccccc2)n1C,-,-,-,-,-,-
Cc1noc(NS(=O)(=O)c2ccc(NC(=O)CC34CC5CC(CC(Br)(C5)C3)C4)cc2)c1C,.,-,-,-,-,70.8µM
COC(=O)/C=C1/N/C(=N\c2nc(C)cc(C)n2)N(c2ccc(Cl)cc2)C1=O,-,-,-,-,-,-
CCN(C(=O)CN(C)S(=O)(=O)c1ccc2c(c1)n(C)c(=O)c(=O)n2C)c1cccc(C)c1,.,-,-,-,.,-
CC(=O)N1CCN(c2ccc(NC(=O)C(c3ccccc3)c3ccccc3)cc2)CC1,-,.,.,.,-,50.1µM
CCC(=O)[C@]12O[C@@]3(C4C(=O)OCCC41)N(Cc1ccccc1)C(C)=C(C(=O)OC)C(c1ccccc1)N3C2=O (stereo not given in full),-,-[11.5 µM],-[11.6 µM],-[11.6 µM],-,.
COc1ccc(N2CCN(CCCNC(=O)Cn3c(=O)c4cccn4c4ccccc43)CC2)cc1,-,.,.,.,-,39.8µM
S=c1[nH]nc(Cc2cccs2)n1-c1ccccc1,.,-,-,-,-,-[0.501 µM]
O=C(NC(=S)N1CCOCC1)c1ccc([N+](=O)[O-])cc1,-,-,-,-,-,8.9µM
SMILES,FBPA coupling cs,Tau ThT inhib,Tau fibril FP,Tau fluor counter,Sfp PPTase inh,G9a inh
C=CCn1c(=O)/c(=C/c2ccc(F)cc2)s/c1=C(\C#N)c1nnc2n1CCCCC2,-,-,-,-,-,?
CCOc1cc(N2CCOCC2)c(OCC)cc1NC(=O)c1c(-c2ccccc2Cl)noc1C,-,-,-,-,-,35.5µM
CC1(C)Oc2ccc3ccc(=O)oc3c2/C(=C/Nc2ccc(O)cc2)C1=O,-,-,-,13µM[quencher],-,-
CCOc1ccc(NC(=O)CC2C(=O)OCCN2CC)cc1 (stereo not given),.,?,-,-,.,2.24µM
COc1ccc(NC(=O)CN2CCN(CC(=O)Nc3ccc(F)cc3)CC2)c(OC)c1,-,.,.,.,-,-
CSc1nsc(SCC(=O)Nc2ccccc2C(N)=O)n1,-,.,.,.,-,79µM
